Gli-Sufu antag: Gli-Sufu pathway antagonism | Sufu-KO-LIGHT fibroblasts, Gli luciferase reporter luminescence | inhibition, % at 5 µM | actives 0.74% (n = 340,000);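 active = inhibition above about 55%, limit read from the data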
Mdm2 MdmX PPI: inhibitors of human Mdm2/MdmX interaction; actives 3% (n = 330,000); O15151+Q00987; SaOS-2 split-luciferase Mdm2/MdmX complementation, luminescence; inhibition, % at 8 µM;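 active = inhibition of at least 50% at 8 µM in the primary screen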
697 NFkB inh: lowers PMA/ionomycin-induced NF-kB signal in 697 B cells; AID 435022; inhibition, % at 4 µM; 697 B-cell NF-kB luciferase reporter, 16 h; actives 0.33% (n = 330,000); in the data active = inhibition above about 35%
Beta apoptosis: beta cell apoptosis inhibition. INS-1E cytokine-induced death, ATP luminescence, 48 h; percent of positive-control rescue, neutral wells zero. protection from apoptosis, % (test concentration not listed). actives 0.8% (n = 300,000);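 active = Every replicate reaches about 75%, or at least half do and their mean reaches it too, limit read from the data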;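 note: higher means more ATP so stronger rescue from cytokine killing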
Jurkat NFkB inh: lowers PMA/ionomycin-induced NF-kB signal in Jurkat cells | PMA/ionomycin-induced NF-kB luciferase reporter, luminescence | inhibition, % at 4 µM | actives 0.53% (n = 330,000); in the data active = inhibition above about 50%
Mdm2-MdmX conf: human Mdm2/MdmX binding inhibition, confirmed. shares compounds with Mdm2 MdmX PPI. luminescent assay. inhibition, % at 8 µM. actives 55% (n = 10,000). AID 489028; in the data active = inhibition above about 40%
FLuc counter: counter-screen for Mdm2/MdmX inhibitors: full-length luciferase; SaOS-2 full-length luciferase counterscreen, luminescence; inhibition, % at 8 µM; actives 77% (n = 6,200); shares compounds with Mdm2 MdmX PPI;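 active = mean inhibition at 8 µM reaching about 37%, which flags the compound as non-specific, limit read from the data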;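 note: p53-null SaOS-2 cells with luciferase driven by a doxycycline-inducible promoter; compound on cells about two nights before reading with doxycycline added after day one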
Of the large screens only hits and unclear results are named; the others gave an inactive call (follow-up assays come after a bar, where shown). In the library only some 4% were active in any assay of this set; here they are far more common.

Cc1cccc(NC(=O)c2ccc(C3SCC(=O)N3CCc3ccccc3)cc2)c1 (centres undefined)	Mdm2 MdmX PPI 54 | Mdm2-MdmX conf inactive
Cc1cc(C)nc(N2N=C(C(F)(F)F)CC2=O)n1	none
O=[N+]([O-])CC(c1ccc(F)cc1)c1c[nH]c2ccccc12 (centres undefined)	Mdm2 MdmX PPI 63 | Mdm2-MdmX conf 66 | FLuc counter 42
COC(=O)c1ccc(/C=C2/SC(=S)N(CCCC(=O)Nc3ccccn3)C2=O)cc1	Mdm2 MdmX PPI 75 | Mdm2-MdmX conf inactive
CNC(=O)Nc1ccc(C2SCCS2)cc1	none
Cc1cc(C)c(C#N)c(SCc2ccccc2[N+](=O)[O-])n1	none
CCOC(=O)c1c(CN2CCN(C)CC2)n(-c2ccccc2)c2cc(Br)c(O)cc12	Mdm2 MdmX PPI 61 | Mdm2-MdmX conf 46 | FLuc counter 39
On1c2c(c3c4nonc4ccc31)CCCC2	none (no result: Gli-Sufu antag)
c1ccc(CNc2nc(-c3ccccn3)nc3ccccc23)cc1	Mdm2 MdmX PPI 78, Beta apoptosis 106 | Mdm2-MdmX conf 78 | FLuc counter inactive
COC(=O)c1ccc(COn2nnc3ccccc32)cc1	none
CC1(C)C[C@@H](O)[C@]2(C)CC[C@]3(C)C(=CCC4[C@@]5(C)CC[C@H](O)[C@](C)(CO)C5CC[C@]43C)[C@@H]2C1 (some centres undefined)	Mdm2 MdmX PPI 77 (no result: Beta apoptosis) | Mdm2-MdmX conf inactive
Cc1cc(-c2ccc(C(C)C)c(S(=O)(=O)N3CCN(c4ccccn4)CC3)c2)on1	Mdm2 MdmX PPI 62.6 | Mdm2-MdmX conf 61.5 | FLuc counter 51.5
O=C(Cc1csc(Nc2nc(=S)[nH]c3ccccc23)n1)N1CCN(c2cccc(C(F)(F)F)c2)CC1	Mdm2 MdmX PPI 69 | Mdm2-MdmX conf inactive
C=CCc1cccc(/C=N/NC(=O)CCC(=O)Nc2ccc(C)cc2)c1O	Mdm2 MdmX PPI 65, Beta apoptosis 90 | Mdm2-MdmX conf 65 | FLuc counter 52
CCOC(=O)N1CCN(S(=O)(=O)c2ccc(C(=O)N(CCN(CC)CC)c3nc4c(C)cccc4s3)cc2)CC1	none
CCCOc1cccc(C2C(C(=O)c3ccc(C)o3)=C(O)C(=O)N2c2nc(C)c(C(C)=O)s2)c1 (centres undefined)	none
O=C(COC(=O)c1cccnc1Cl)NCc1ccco1	none
COc1cccc(N2CCN(S(=O)(=O)c3ccc(-c4cnc(C5CC5)o4)cc3)CC2)c1	Mdm2 MdmX PPI 78.9 | Mdm2-MdmX conf inactive
O=C(c1nc2ccc(Cl)cn2c1CNCCc1cnccn1)N1CCCCCCC1	none
O=[N+]([O-])c1ccc(N2CCN(c3ccccc3)CC2)nc1	none
COC(=O)CSc1nnc(CNC(=O)c2cc(OC)cc(OC)c2)n1-c1ccc(F)cc1	none
Cc1nn2c(N3CCN(C)CC3)cc(C(C)(C)C)nc2c1-c1ccccc1	Mdm2 MdmX PPI 58.4 | Mdm2-MdmX conf 41.1 | FLuc counter 76.2
O=C(CCCN1C(=O)/C(=C/c2cccs2)SC1=S)Nc1cccnc1	none
Cc1noc2ncnc(Sc3c(Cl)cccc3Cl)c12	Mdm2 MdmX PPI 54 | Mdm2-MdmX conf inactive
O=c1oc2ccccc2cc1-c1csc(Nc2nc3ccc(F)cc3s2)n1	none (no result: Gli-Sufu antag)
O=C(Nc1nnc(-c2ccc(F)cc2)o1)c1cc(Cl)sc1Cl	Mdm2 MdmX PPI 61.6 (no result: Beta apoptosis) | Mdm2-MdmX conf inactive | FLuc counter 37.9
Cc1ccccc1C(=O)NC(CC(C)C)C(=O)NCC(C)(C)N1CCOCC1 (centres undefined)	none
Cc1ccn2c(c1)nc(=O)c1cc(S(=O)(=O)N3CCOCC3)ccc12	none (no result: Beta apoptosis)
OCCN1CCN(CCCN2c3ccccc3Sc3ccc(C(F)(F)F)cc32)CC1	Mdm2 MdmX PPI 61 | Mdm2-MdmX conf inactive
CCOCc1c(C(=O)NC2=Nc3ccccc3NC(CC)=C2C(=O)OCC)oc2ccccc12	Mdm2 MdmX PPI 69 | Mdm2-MdmX conf 73 | FLuc counter 65
O=C(COc1ccccc1[N+](=O)[O-])Nc1ccc(NC(=O)c2cc3ccccc3o2)cc1	Mdm2 MdmX PPI 54 | Mdm2-MdmX conf inactive | FLuc counter 71
Cc1nn(Cc2ccc(Cl)cc2Cl)c(C)c1NC(=O)CCl	Mdm2 MdmX PPI 77.7 | Mdm2-MdmX conf 91.8 | FLuc counter 61.6
COC(=O)[C@@]12CCCCN1[C@H](c1ccc(-c3ccc(Cl)c(Cl)c3)c(OC)c1)[C@H]1C(=O)N(C)C(=O)[C@H]12	Mdm2 MdmX PPI 65 | Mdm2-MdmX conf 42 | FLuc counter 44
Cn1c(CNC(=O)CCNC(=O)c2cccc(F)c2)cc(=O)n(C)c1=O	none
Cc1cc(=O)oc2c(C)c(OCC(=O)NCCCN3CCOCC3)ccc12	none
O=C(/C=C/c1ccccc1)Nc1cccnc1Oc1ccccc1F	none
N/C(CCS(=O)(=O)c1ccc(Cl)cc1)=N\OC(=O)c1ccc(Cl)cc1	Mdm2 MdmX PPI 55 | Mdm2-MdmX conf inactive
CN1CCN(c2ccc(NC(=O)c3ccc(Br)o3)cc2)CC1	none
COn1c2c(c3c4nonc4ccc31)CCCC2	Mdm2 MdmX PPI 59 | Mdm2-MdmX conf 47 | FLuc counter 55
CCOC(=O)N1CCN(S(=O)(=O)c2ccc(C(=O)NNc3nc4c(C)cc(C)cc4s3)cc2)CC1	Mdm2 MdmX PPI 80.2, Beta apoptosis 96.9 | Mdm2-MdmX conf 70.5 | FLuc counter 48.4
O=C(Nc1nc2ccc(Cl)cc2s1)C1CC1	none (no result: Beta apoptosis)
Cc1ccc(CNC(=O)C(CC(C)C)OC(=O)c2ccco2)cc1 (centres undefined)	none
CN(CCc1ccccc1)C(=O)c1ccc(NC(=O)Cc2ccc(NC(=O)C3CCCN(C(=O)CCc4ccccc4)C3)cc2)cc1 (centres undefined)	none (no result: Mdm2 MdmX PPI, 697 NFkB inh, Beta apoptosis, Jurkat NFkB inh)
CCN(CC)CCNC(=O)CCN1N=C(c2ccccc2)CCC1=O	none
Cc1ccc(-c2nn(-c3ccccc3)c3[nH]c(=O)c(CNCc4ccccc4)cc23)cc1	Mdm2 MdmX PPI 52 | Mdm2-MdmX conf inactive
CCOC(=O)c1cnc(-n2nc(C)cc2C)nc1NNc1nc(-c2ccccc2)cc(-c2ccccc2)n1	Mdm2 MdmX PPI 63, Beta apoptosis 118 | Mdm2-MdmX conf 72 | FLuc counter inactive
Brc1ccc(-c2ccc(/C=N/Nc3nc(N4CCOCC4)nc(N4CCOCC4)n3)o2)cc1	Mdm2 MdmX PPI 69 | Mdm2-MdmX conf inactive
CCn1c2ccccc2c2cc(NC(=O)c3coc(=O)c(Br)c3)ccc21	Mdm2 MdmX PPI 74 (no result: Gli-Sufu antag) | Mdm2-MdmX conf inactive | FLuc counter 38
O=C(NCC(=O)N1CCN(c2ccc(C(F)(F)F)cn2)CC1)c1ccc(Br)o1	none
